Bioassay records deposited in PubChem BioAssay by National Center for Advancing Translational Sciences (NCATS).
Compounds with a hit are over-represented: about 10% of the library has one in this group of screens.
G9a block – blocks human histone lysine methyltransferase G9a. Q96KQ7. G9a H3K9 monomethylation, AlphaScreen, 2 h. Potency, µM (top dose mostly 102 µM), without a hit: top-dose activity, negative = inhibition, hits mostly inhibitors. actives 8.8% (n = 350,000). AID 504332; also: % is scaled to controls: 0 for no effect and ±100 for the full control effect; nearly all actives have a fitted effect of over 75% in size
Target sequence (Q96KQ7 913-1193 limits assumed): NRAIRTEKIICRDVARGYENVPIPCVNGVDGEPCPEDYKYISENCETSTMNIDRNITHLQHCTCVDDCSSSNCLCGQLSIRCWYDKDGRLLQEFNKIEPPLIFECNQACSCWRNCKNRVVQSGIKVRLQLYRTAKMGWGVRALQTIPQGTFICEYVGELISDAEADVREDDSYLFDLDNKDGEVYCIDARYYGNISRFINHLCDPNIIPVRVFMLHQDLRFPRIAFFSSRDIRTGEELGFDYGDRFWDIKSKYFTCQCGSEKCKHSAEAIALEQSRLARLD
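AlphaScreen detection with an anti-monomethyl H3K9 antibody quantified product after a 2 h room-temperature reaction containing 500 nM biotinylated H3K9 peptide, 20 µM SAM and 20 nM enzyme, which had been preincubated 15 min with compound.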
GLS inh – blocks human kidney-isoform glutaminase activity; O94925; GLS enzymatic activity, qHTS titration; Potency, µM (series often up to 45.5 µM), for inactives: at the top dose activity change, negative = inhibition, actives largely listed as inhibitors; actives 0.21% (n = 410,000); AID 624170; also: % is scaled to controls: 0 for no effect and ±100 for the full control effect
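Compounds were pin-transferred onto hKGA, after which L-glutamine (1 mM solution) and a detection mix of glutamate oxidase, HRP and Amplex Red were added. Initial and 30 min RT fluorescence reads were collected.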
BAZ2B inh – blocks human BAZ2B. actives 4.4% (n = 360,000). Q9UIF8. Potency, µM (series often up to 114 µM), inactives show top-dose activity change, negative = inhibition, hits mostly inhibitors. AlphaScreen BAZ2B-H3K14Ac peptide displacement; also: % is scaled to controls: 0 for no effect and ±100 for the full control effect; nearly all actives have a fitted effect of over 60% in size
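In this displacement format the biotinylated H3(5-23) peptide acetylated at Lys14 serves as ligand at 50 nM, with BAZ2B at 50 nM in PBS pH 7.4 containing 0.01% Tween-20. Donor and acceptor beads are 10 ug/mL final.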
HP1b binding inh – inhibitors of HP1-beta chromodomain binding to methylated histone tails; P83916; AlphaScreen HP1-beta / biotin-H3K9me3 peptide binding; Potency, µM (highest dose often 114 µM), without a hit: at the top dose activity change, negative = inhibition, hits mostly inhibitors; actives 0.56% (n = 390,000); also: nearly all actives have a fitted effect of over 70% in size
Target sequence (P83916 whole entry, looked up): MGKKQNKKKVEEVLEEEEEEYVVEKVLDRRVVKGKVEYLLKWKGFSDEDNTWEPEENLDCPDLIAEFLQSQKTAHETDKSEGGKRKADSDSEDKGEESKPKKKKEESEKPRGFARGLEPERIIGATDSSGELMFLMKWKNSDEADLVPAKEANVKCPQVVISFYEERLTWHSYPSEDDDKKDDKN
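HP1-beta protein (50 nM final) preincubated 30 min at room temperature with biotinylated H3(1-18)K9me3 peptide (50 nM) in PBS pH 7.4, 0.01% Tween-20, then compound added for 30 min. AlphaScreen streptavidin donor/nickel chelate acceptor beads (10 ug/mL final), 30 min dark, luminescence read.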
JMJD2A Tudor inh – inhibitors of human JMJD2A Tudor domain. AlphaScreen JMJD2A-Tudor / H3K4me3 peptide binding. Potency, µM (doses to about 114 µM), without a hit: at the highest dose activity change, negative = inhibition, most hits filed as inhibitors. AID 504339. actives 4.4% (n = 390,000); also: % is scaled to controls: 0 for no effect and ±100 for the full control effect; nearly all actives have a fitted effect of over 50% in size
* = called active by the depositor; ? = inconclusive; / = no result given; [ ] = dose if it differs, or a comment. Calls follow the shape of the dose curve; as a rule, active = well fitted curve in the direction sought with a large enough effect; inconclusive = small, poorly fitted or top-dose-only effect, or another doubt; inactive = no such curve, though single readings can be large; an effect the other way counts as inactive or inconclusive. Potency is read from the fitted curve at half-maximal effect.

SMILES	G9a block	GLS inh	BAZ2B inh	HP1b binding inh	JMJD2A Tudor inh
COc1ccccc1NC(=O)C(C)OC(=O)CSCC(=O)Nc1ccc(C)cc1C (stereo not given)	3.0%[12.7 µM]	-2.6%	5.7%	13.8%	-11.1%
O=[N+]([O-])c1ccc(/C=N/Nc2nc(N3CCCCCC3)nc(N3CCCCCC3)n2)o1	10µM*	-5.2%	?	-25.4%	?
N#Cc1c(-c2ccco2)cc(C2CC2)nc1N	14.1µM*	-1.6%	-2.3%	29.9%	-0.7%
COC(=O)C(Cc1ccc(O)cc1)NC(=O)c1ccccc1OC (stereo not given)	-35.8%[0.0925 µM]	13.3%	-5.5%	60.3%	-5.3%[11.4 µM]
COc1ccc(N2CCN(C(=O)c3cc(N4C(=O)C5C6CCC(C6)C5C4=O)ccc3Cl)CC2)cc1 (stereo not given)	39.8µM*	22.9%	?	6.5%	-31.0%
O=[N+]([O-])c1cccc(/C=N/N=C\c2ccccc2)c1	38.9%	6.6%	-37.2%	33.7%	-28.8%
O=C(O)c1ccccc1C(=O)NCc1ccc2c(c1)OCO2	-0.3%	4.0%	-7.5%	?	31.6µM*
Cc1ccc(C(=O)N2N=C(c3ccccc3O)CC2c2ccccc2)cc1 (stereo not given)	1.0%	-5.5%	-0.8%	1.1%	-18.2%
COc1ccc(N=NC2C(=O)N(c3ccccc3)N=C2C)cc1 (stereo not given)	?	13.9%	1.58µM*	7.08µM*	7.94µM*
Cc1nc(COC(=O)c2cc(O)c3ccccc3c2O)cs1	3.16µM*	20.2%	/	?	-8.1%[11.4 µM]
N#CC1=C(N)Oc2c(oc(CO)cc2=O)C1c1ccsc1 (stereo not given)	31.6µM*	4.0%	50.1µM*	13.7%	-15.7%[57.1 µM]
CC(C)(C)c1ccccc1OCCCCCn1ccnc1	?	?	17.8µM*	?	2.82µM*
CC1=C(C(=O)OCc2ccccc2)C(c2ccccc2[N+](=O)[O-])NC(=O)N1C (stereo not given)	39.8µM*	-0.1%	-38.1%	19.5%	-10.9%
COCCCNCCCOc1ccc(C)cc1Br	?	0.8%	50.1µM*	8.2%	3.55µM*
COc1cc(NC(=O)CSc2nc(C)c(C)c(C)n2)c(C)cc1[N+](=O)[O-]	50.1µM*	2.3%	2.9%	31.5%	-10.7%
C#CCOCCOCCOCCNc1nc(N2CCN(C(=O)CCCCCCCCCCNC(=O)[C@H](CO)n3cc(CCCSC)nn3)CC2)nc(N2CCN(C(=O)CCCCCCCCCCNC(=O)[C@H](CCCCN)n3cc(C[C@@H](C)CC)nn3)CC2)n1	-46.4%[12.7 µM]	/	?	/	/
CC1CCCCN1c1csc2ccc(F)cc2c1=O (stereo not given)	?	-0.3%	-15.5%	19.6%[57 µM]	-24.6%
CCN(CC)CCn1c(=S)[nH]c2cc3c(cc2c1=O)OCO3	44.7µM*	7.8%	-4.2%	11.5%	44.7µM*
COc1cc(/C=C2/SC(=S)N(c3c(C)n(C)n(-c4ccccc4)c3=O)C2=O)ccc1O	6.5%[12.7 µM]	-2.8%	44.7µM*	?	?
COc1ccc(-c2noc(-c3ccc(Br)o3)n2)cc1OC	10.8%[12.7 µM]	-0.5%	-4.0%	33.7%	-6.0%
CCc1nnc(NS(=O)(=O)c2ccc(NC(=S)Nc3ccc(F)cc3)cc2)s1	-8.2%[59 µM]	-2.9%	1.1%	13.5%	-34.0%
O=C(c1ccc([N+](=O)[O-])s1)N1CCN(c2ncccn2)CC1	/	-0.1%	/	/	/
CCN(CC)c1ccc(N=Cc2cc(Br)ccc2O)cc1	14.1µM*	6.5%	-31.6%	0.0%	39.8µM*
COc1ccccc1N1CCN(CC(=O)c2c(N)n(C)c(=O)n(C)c2=O)CC1	3.9%	1.6%	-20.4%	38.9%	-12.5%
COc1cc(C(=O)NCC(=O)N/N=C/c2ccc(-c3ccc([N+](=O)[O-])cc3)o2)cc(OC)c1OC	44.7µM*	0.6%	-12.4%	14.2%	-13.4%
SMILES	G9a block	GLS inh	BAZ2B inh	HP1b binding inh	JMJD2A Tudor inh
CCC(=O)N(C1=C(NC)C(=O)c2ccccc2C1=O)C(C)C	-39.9%	0.6%	-24.7%	2.8%	-17.2%
Cc1ccc(-c2cc(C(=O)N/N=C/c3ccc([N+](=O)[O-])o3)c3ccccc3n2)o1	44.7µM*	-9.6%	-37.4%	10.1%	-34.8%
O=C(CC(NCc1ccccn1)C(=O)O)Nc1ccccc1Cl (stereo not given)	7.1%	-5.7%	2.82µM*	59.0%	20µM*
COc1ccc(-c2csc(NC(=O)CSc3nc(SC)ns3)n2)cc1	-16.3%[59 µM]	-2.3%	-25.6%	14.2%	-32.4%
CCOc1cc(C(=O)CCC(=O)OCC(=O)NC(=O)NCC(C)C)ccc1O	/	10.3%	-12.9%	36.6%	-14.1%
CC(=O)Nc1ccc(O)c(-c2nc3ccccc3s2)c1	-24.9%	-4.6%	/	13.2%	-2.8%
CCOC(=O)c1c(C)[nH]c(C(=O)N2CCN(c3ccc(OC)cc3)CC2)c1C	44.7µM*	-2.3%	39.8µM*	-22.2%	?
NC1(C(=O)O)CSSC1	/	5.2%	/	?	89.1µM*
CCn1c(=O)c(C(=O)CN2c3ccccc3CC2C)c(N)n(Cc2ccccc2)c1=O (stereo not given)	22.4µM*	27.5%	35.5µM*	?	?
C=CCOc1c(Br)cc(CNn2c(C)n[nH]c2=S)cc1OC	11.2µM*	38.4%	-30.4%	?	89.1µM*
CSCCC(NC(=O)c1ccc(Cl)cc1Cl)C(=O)NCc1ccccn1 (stereo not given)	-3.3%	2.9%	-15.0%	32.6%	-9.6%
Cc1ccc(N(Cc2ccccc2)C(=O)c2cccc(S(=O)(=O)N3CCN(C)CC3)c2)cc1	10.8%[0.501 µM]	3.9%	-12.1%	0.3%	-26.7%
Cn1ncc(Cl)c1C(=O)Nc1nc2ccc(Cl)cc2s1	7.94µM*	-9.4%	-4.0%	-16.2%	-9.9%
FC(F)(F)c1nc2cc3nc4ccccc4[nH]c3cc2n1	39.8µM*	0.5%	-22.7%	10.7%	-11.9%
COc1ccc(C(=O)CCC(=O)Nc2cccc(Cl)c2)cc1	-31.8%	0.0%	-7.4%	11.7%	0.0%
Cn1c(=O)c2c(-c3ccccc3Br)n(CCc3ccccc3)cc2n(C)c1=O	?	-11.5%	?	-20.0%	?
COc1ccccc1C=NN1C(=O)CSC1=S	/	22.7%	/	?	?
O=S(=O)(c1ccc(Cl)cc1)c1nc(-c2ccccc2F)oc1NCc1ccccc1	-29.2%[59 µM]	15.3%	?	3.4%	-15.6%
Cn1cnnc1SCC(=O)Nc1ncc([N+](=O)[O-])s1	/	148.8%	/	?	28.2µM*
CCNc1nc(SC(C)C(=O)OC)nc(N(C)C)n1 (stereo not given)	9.5%	6.8%	-0.1%	31.6%	-1.4%
COc1ccc([N+](=O)[O-])cc1NC(=O)CSc1ccccc1	-1.4%	-11.4%	-27.9%	7.6%	-8.4%[11.4 µM]
Nc1nnnn1/N=C/c1cc(Cl)cc(Cl)c1O	/	9.8%	-3.0%	16.5%	39.8µM*
COc1cc2ccccc2cc1C(=O)Nc1ccc2oc(-c3cccc(C)c3)nc2c1	-36.0%[59 µM]	17.9%	-0.3%	17.0%	-9.8%
COC(=O)c1ccc(N2Cc3ccccc3/C2=N\C(=O)Nc2ccccc2)cc1	-9.1%[59 µM]	-3.4%	-0.2%	29.5%	-0.4%
CN(C)/C=C/C(=O)c1c(F)cccc1F	5.4%	-16.2%	-33.8%	39.4%	8.0%
Cc1ccc(S(=O)(=O)N2CCN(C(=O)COC(=O)COc3cccc(C(F)(F)F)c3)CC2)c(C)c1	/	9.0%	/	38.6%	-20.6%
N#CNc1nc(O)cc(=O)[nH]1	50.1µM*	-33.6%	-10.0%	32.0%	-28.1%
